{"source": "PubChem BioAssay (NCATS)", "key": {"[1]": {"assay": "qHTS assay to identify small molecule inhibitors of chordoma cells - UCH-2 (AID 1259356)", "conditions": "UCH-2 chordoma viability, CellTiter-Glo ATP luminescence, 48 h; series mostly up to 46.1 µM"}, "[2]": {"assay": "P-glycoprotein substrates identified in KB-3-1 adenocarcinoma cell line, qHTS therapeutic library screen (AID 1346986); also: nearly all actives have a fitted effect of over 60% in size;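 also: potency is read from the fitted curve at half-maximal effect; potency is for cytotoxicity meaning loss of cell viability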", "conditions": "KB-3-1 parental cells viability, CellTiter-Glo, 72 h; series mostly up to 44.5 µM", "in_short": "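Dose-response cytotoxicity, KB-3-1 vs P-gp-high KB-8-5-11, no colchicine in assay medium. Read: CellTiter-Glo at 72 h.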"}, "[3]": {"assay": "Identifying Small Molecule Inhibitors of Pancreatic Cancer Stem Cells (SN12C, Adherent) (AID 1259358);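 also: cell survival measured after 48 h of compound exposure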; also: potency is read from the fitted curve at half-maximal effect", "conditions": "viability/growth inhibition; series mostly up to 46.1 µM", "in_short": "(§1)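 Adherent (2D) versus sphere (3D) formats; spheres generated 14 d in SCM beforehand. Compound transferred by pin tool after 4 h, 48 h incubation, CellTiter-Glo endpoint.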"}, "[4]": {"assay": "Identifying Small Molecule Inhibitors of Pancreatic Cancer Stem Cells (A278, Adherent) (AID 1259361)", "conditions": "series mostly up to 46.1 µM", "in_short": "as §1"}, "[5]": {"assay": "qHTS assay to identify small molecule inhibitors of chordoma cells - UCH-1 (AID 1259355)", "conditions": "UCH-1 chordoma viability, CellTiter-Glo, 48 h, combination, with auranofin plus four topoisomerase inhibitors; series mostly up to 46.1 µM", "in_short": "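800 cells/well, overnight attach; compounds pinned at 15 concs, then auranofin/camptothecin/doxorubicin/rubitecan/topotecan combo added; 48hr 37 C, 5% CO2; CellTiter-Glo, 30min RT, luminescence.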"}, "[6]": {"assay": "Identifying Small Molecule Inhibitors of Pancreatic Cancer Stem Cells (A2780, Spheroid) (AID 1259357)", "conditions": "Potency: A2780 spheroid viability; series mostly up to 46.1 µM", "in_short": "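Endpoint: ATP-based luminescence, 48 h drug exposure. Bortezomib at 9.2 uM final as full-kill control; DMSO vehicle as negative control; activity normalized between vehicle and cell-free wells.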"}, "[7]": {"assay": "Identifying Small Molecule Inhibitors of Pancreatic Cancer Stem Cells (Panc1, Spheroid) (AID 1259359)", "conditions": "Panc1 spheroid cancer stem cell viability", "in_short": "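Monolayer and spheroid cultures are compared. Spheroids form over 14 days in stem cell medium on hydrogel-coated low-attachment plates, then are exposed to compound for 48 h before CellTiter-Glo luminescence.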"}, "[8]": {"assay": "Identifying Small Molecule Inhibitors of Pancreatic Cancer Stem Cells (Panc1, Adherent) (AID 1259362)", "conditions": "Potency: viability; series mostly up to 46.1 µM", "in_short": "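Viability is scored by CellTiter-Glo luminescence 48 h after dosing, expressed as percent activity against vehicle and no-cell references. Spheroid formats rely on cells cultured 14 days in stem cell media beforehand.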"}}, "note": "Results filed as inconclusive are left out. A call without a number means that no potency is given here. Calls of active or inactive are those of the source. Calls follow the shape of the dose curve; as a rule, active = well fitted curve in the direction sought with a large enough effect; inconclusive = small, poorly fitted or top-dose-only effect, or another doubt; inactive = no such curve, though single readings can be large; an effect the other way counts as inactive or inconclusive. Peptide text beside a SMILES is read from it. For IC50 (viability decrease) in this document: nearly all actives have a fitted effect of over 35% in size."}
{"smiles": "Cc1ccc(S(=O)(=O)NC(=O)NN2CC3CCCC3C2)cc1", "note": "(stereo unspecified)", "values": [{"measurement": "Potency", "setting": "[1]", "value": "inactive"}]}
{"smiles": "Oc1ccc(-c2nc(-c3ccc(F)cc3)c(-c3ccncc3)[nH]2)cc1", "values": [{"measurement": "Potency", "setting": "[2]", "value": "inactive"}]}
{"smiles": "COc1cc(Nc2c(C#N)cnc3cc(OCCCN4CCN(C)CC4)c(OC)cc23)c(Cl)cc1Cl", "values": [{"measurement": "Potency", "setting": "[3]", "value": "26.4 µM (active)"}, {"measurement": "IC50 (viability decrease)", "setting": "[4]", "value": "23.5 µM (active)"}, {"measurement": "Potency", "setting": "[2]", "value": "18.4 µM (active)"}]}
{"smiles": "CCN(CC)CCOc1ccc(Cc2ccccc2)cc1", "values": [{"measurement": "Potency", "setting": "[5]", "value": "inactive"}, {"measurement": "Potency", "setting": "[1]", "value": "inactive"}]}
{"smiles": "COC(=O)[C@H](Cc1ccccc1)NC(=O)[C@@H](N)CC(=O)O", "note": "(H-Asp-Phe-OMe)", "values": [{"measurement": "Potency", "setting": "[5]", "value": "inactive"}, {"measurement": "Potency", "setting": "[1]", "value": "inactive"}]}
{"smiles": "CC(C)c1ccc2c(c1)c(SC(C)(C)C)c(CC(C)(C)C(=O)O)n2Cc1ccc(Cl)cc1", "values": [{"measurement": "Potency", "setting": "[6]", "value": "18.7 µM (active)"}, {"measurement": "Potency", "setting": "[3]", "value": "inactive"}, {"measurement": "Potency", "setting": "[7]", "value": "18.7 µM (active)"}, {"measurement": "Potency", "setting": "[8]", "value": "inactive"}]}
{"smiles": "Clc1ccc(C(Cn2ccnc2)OCc2ccsc2Cl)c(Cl)c1", "note": "(stereo unspecified)", "values": [{"measurement": "Potency", "setting": "[5]", "value": "inactive"}, {"measurement": "Potency", "setting": "[1]", "value": "inactive"}]}
{"smiles": "Cc1ncc([N+](=O)[O-])n1CC(C)O", "note": "(stereo unspecified)", "values": [{"measurement": "Potency", "setting": "[5]", "value": "inactive"}, {"measurement": "Potency", "setting": "[1]", "value": "inactive"}]}
{"smiles": "O=C(NCC1CCCCN1)c1cc(OCC(F)(F)F)ccc1OCC(F)(F)F", "note": "(stereo unspecified)", "values": [{"measurement": "Potency", "setting": "[1]", "value": "inactive"}]}
{"smiles": "CCCCN(CCCC)CCC(O)c1cc2c(Cl)cc(Cl)cc2c2cc(C(F)(F)F)ccc12", "note": "(stereo unspecified)", "values": [{"measurement": "Potency", "setting": "[1]", "value": "inactive"}]}
{"smiles": "CN1CCC(=C2c3ccccc3CCc3sccc32)CC1", "values": [{"measurement": "Potency", "setting": "[5]", "value": "inactive"}, {"measurement": "Potency", "setting": "[1]", "value": "inactive"}]}
{"smiles": "Cn1c(NCCN(CCO)CCCc2ccc([N+](=O)[O-])cc2)cc(=O)n(C)c1=O", "values": [{"measurement": "Potency", "setting": "[5]", "value": "inactive"}, {"measurement": "Potency", "setting": "[1]", "value": "inactive"}]}
{"smiles": "Cc1cccc(C#Cc2ccccc2)n1", "values": [{"measurement": "Potency", "setting": "[6]", "value": "inactive"}, {"measurement": "Potency", "setting": "[3]", "value": "inactive"}, {"measurement": "IC50 (viability decrease)", "setting": "[4]", "value": "inactive"}]}
{"smiles": "Nc1ncn([C@H]2C[C@H](O)[C@@H](CO)O2)c(=O)n1", "values": [{"measurement": "Potency", "setting": "[5]", "value": "inactive"}, {"measurement": "Potency", "setting": "[1]", "value": "inactive"}, {"measurement": "Potency", "setting": "[2]", "value": "inactive"}]}
{"smiles": "C=CCc1cc(OC)c(O)c(C(=O)NCCO)c1", "values": [{"measurement": "Potency", "setting": "[5]", "value": "inactive"}, {"measurement": "Potency", "setting": "[1]", "value": "inactive"}]}
